IDH1 R132H inh: qHTS for Inhibitors of mutant isocitrate dehydrogenase 1 (IDH1): qHTS; Isocitrate dehydrogenase [NADP] cytoplasmic (Homo sapiens), O75874; IDH1-R132H enzyme, NADPH consumption, diaphorase/resazurin fluorescence; Potency, µM (highest dose often 76.6 µM), for the others: top-dose activity change, negative = inhibition, actives largely listed as inhibitors; 390,000 tested, 0.093% active; also: % is scaled to controls: 0 for no effect and ±100 for the full control effect; nearly all actives have a fitted effect of over 65% in size
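IDH1-R132H (0.5 ug/mL) preincubated 30 min with compound, then NADPH (0.016 mM) and alpha-KG (2 mM) added; 80 min at RT, pH 7.5. Remaining NADPH coupled via diaphorase/resazurin to fluorescence (540/590 nm); concentration-response curves normalized to no-enzyme control.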
TrxR1 substrate: qHTS Assay for Substrates of Mammalian Selenoprotein Thioredoxin Reductase 1 (TrxR1): qHTS | Thioredoxin reductase 1, cytoplasmic (Rattus norvegicus), O89049 | purified TrxR1 substrate turnover, NADPH consumption readout | Potency, µM (top dose mostly 114 µM), for the others: at the highest dose activity change, negative = substrate turnover | 390,000 tested, 0.01% active | AID 588456, 2011; also: % is scaled to controls: 0 for no effect and ±100 for the full control effect; nearly all actives have a fitted effect of over 50% in size
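Rat TrxR1, dispensed at 90 nM, was prereduced with 400 uM NADPH (final) for 5 min at ~22 deg C, then incubated with compound 15 min before 400 uM selenite. A first-read NADPH fluorescence drop versus no-compound background flagged substrates.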
12-LOX inh: Primary qHTS assay for inhibitors of human arachidonate 12S-lipoxygenase (ALOX12): Round 2 | Polyunsaturated fatty acid lipoxygenase ALOX12 (Homo sapiens), P18054 | purified 12hLO, xylenol orange hydroperoxide absorbance | Potency, µM (top dose mostly 108 µM), inactives show at the top dose activity change, negative = inhibition, most hits filed as inhibitors | 580,000 tested, 1.1% active | AID 1671190, 2021; also: % is scaled to controls: 0 for no effect and ±100 for the full control effect
Target sequence (P18054 whole entry, looked up): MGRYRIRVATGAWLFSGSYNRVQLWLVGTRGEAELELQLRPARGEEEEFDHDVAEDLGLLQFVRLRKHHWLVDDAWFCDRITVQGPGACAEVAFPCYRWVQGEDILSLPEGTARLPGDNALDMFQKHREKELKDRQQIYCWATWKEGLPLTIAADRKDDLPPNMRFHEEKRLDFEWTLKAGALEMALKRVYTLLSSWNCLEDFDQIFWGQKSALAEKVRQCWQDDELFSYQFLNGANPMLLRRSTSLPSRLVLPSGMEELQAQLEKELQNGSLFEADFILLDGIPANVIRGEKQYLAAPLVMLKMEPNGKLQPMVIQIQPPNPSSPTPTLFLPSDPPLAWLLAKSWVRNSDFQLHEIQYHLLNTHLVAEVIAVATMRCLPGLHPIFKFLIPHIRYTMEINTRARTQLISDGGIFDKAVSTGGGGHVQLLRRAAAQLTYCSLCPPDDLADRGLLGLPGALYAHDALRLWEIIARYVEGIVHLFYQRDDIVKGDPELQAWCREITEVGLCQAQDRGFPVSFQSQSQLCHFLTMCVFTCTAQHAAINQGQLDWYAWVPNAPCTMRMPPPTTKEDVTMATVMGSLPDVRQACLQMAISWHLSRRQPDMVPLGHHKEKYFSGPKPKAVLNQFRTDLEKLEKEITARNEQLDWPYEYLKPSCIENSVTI
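Purified human 12hLO at 150 nM in 25 mM Hepes, 0.01% Triton X-100, pH 7.0, preincubated 15 min at room temperature with compound. Reaction started with 40 uM arachidonic acid, 30 min at room temperature. Hydroperoxide measured by Fe-xylenol orange, 573/405 nm absorbance ratio.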
TrxR1 inh: qHTS Assay for Inhibitors of Mammalian Selenoprotein Thioredoxin Reductase 1 (TrxR1): qHTS. Potency, µM (doses to about 114 µM), without a hit: at the top dose activity change, negative = inhibition, hits mostly inhibitors. AID 588453, 2011. recombinant rTrxR1, NADPH fluorescence consumption, selenite substrate. 390,000 tested, 1% active. Thioredoxin reductase 1, cytoplasmic (Rattus norvegicus), O89049; also: % is scaled to controls: 0 for no effect and ±100 for the full control effect; nearly all actives have a fitted effect of over 65% in size
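Rat TrxR1 (90 nM in the dispensed reagent) was pre-reduced with 400 uM NADPH for 5 min at room temperature, then incubated with compound for 15 min. After 400 uM selenite was added, NADPH fluorescence (Ex 340/Em 450 nm) was followed for 8 min.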
Apoferritin bind: qHTS Assay for Identification of Novel General Anesthetics; Potency, µM (doses to about 77.5 µM), for inactives: at the top dose activity change, negative = displacement, hits mostly inhibitors; Ferritin light chain (Equus caballus), P02791; apoferritin/1-aminoanthracene competitive binding, fluorescence; 350,000 tested, 0.074% active; also: % is scaled to controls: 0 for no effect and ±100 for the full control effect; nearly all actives have a fitted effect of over 20% in size
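10 uM apoferritin + 50% sat. 1-AMA, PBS; cpd 10 min RT; Ex380/Em535 endpoint; normalized to free probe vs complex; 4-param Hill fit; propofol titration as pos. ctrl.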
GRP78 ERSR act: qHTS for Inducers of the Endoplasmic Reticulum Stress Response (ERSR) in Human Glioma: qHTS; Potency, µM, for inactives: at the top dose activation, usual class: activators; 420,000 tested, 0.02% active; U87-MG GRP78 promoter luciferase reporter, 16 h; also: series mostly up to about 76 µM; % of control where 0% means no effect; nearly all actives have a fitted effect of over 35% in size
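Stably transfected U87-MG glioma cells carrying a GRP78-based luciferase sensor; 16 h compound incubation. Luminescence end-point read 10 min after Bright-Glo addition at room temperature.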
* marks the source's active call; other numbers are inactive results; ? = inconclusive; · = not tested or not shown; ! = not active in a repeat; [ ] = dose if it differs, or a comment. Most compounds without a hit are left out; they make up all but 1.7% or so of the library. Calls follow the shape of the dose curve; as a rule, active = well fitted curve in the direction sought with a large enough effect; inconclusive = small, poorly fitted or top-dose-only effect, or another doubt; inactive = no such curve, though single readings can be large; an effect the other way counts as inactive or inconclusive. Potency is read from the fitted curve at half-maximal effect.

SMILES | IDH1 R132H inh | TrxR1 substrate | 12-LOX inh | TrxR1 inh | Apoferritin bind | GRP78 ERSR act
COc1ccc(CN2CCN(C(=O)c3cccc4ccccc34)CC2)cc1Br | 1% | -5% | 0.56µM* | -3% | -13% | -6%
N#C/C(=C/c1ccccc1)C(=O)Nc1ccc(N2CCOCC2)cc1 | · | · | 2.5µM* | · | · | ·
Cc1cc(NC(=O)COC(=O)c2ccccc2OCCOc2ccccc2)ccc1Br | · | 6% | · | 19% | · | ·
c1coc(-c2nc3cc4ccccc4cc3nc2-c2ccco2)c1 | · | -6% | · | 4.5µM* | · | -6%
COc1ccc(-c2c(C)c3c(C)cc(OC(C)=O)cc3oc2=O)cc1 | · | · | -18% | · | · | ·
Cc1cc(F)ccc1NC(=O)CCn1ccn2nc3c(c2c1=O)CCCC3 | · | · | 8% | · | · | ·
COC(=O)c1ccc(-c2ccc(/C=N/N3C(=O)C4C5C=CC(C6CC56)C4C3=O)o2)cc1 (centres undefined) | -1% | 21% | ? | 20µM* | ? | -6%
CN(Cc1cccnc1)C(=O)CCC1CCN(S(=O)(=O)c2ccccc2)CC1 | · | · | 3% | · | · | ·
O=C(O)C[C@@H]1CCN(C(=O)c2ccco2)C[C@@H]1CC1=NCCc2ccccc21 | · | · | 6%[176 µM] | · | · | ·
Clc1cccc(-c2nn3c(Cn4cnc5ccccc54)nnc3s2)c1 | 9% | 1% | 10µM*! | -17% | -9% | -5%
CCCCn1c(-c2csc(C(C)C)c2)n[nH]c1=S | 7% | -3% | ? | -9% | 0% | -4%
Cc1cccc(C(=O)NC(=S)NNC(=O)Cc2ccccc2)c1 | 16% | 3% | 45µM* | -11% | -15% | 10%
O=C(CCSc1ccccn1)c1ccccc1 | -2% | -6%[57.1 µM] | -19% | 2µM* | -15% | -3%
Cn1nc(-c2ccncc2)nc2c(=O)n(C)c(=O)nc1-2 | · | 20µM* | · | 20µM* | · | -10%
O=C(NCc1cccs1)c1ccc(OC2CCN(Cc3ccccn3)CC2)cc1 | · | · | 38% | · | · | ·
CCOc1ccc(/C(O)=C2/C(=O)C(=O)N(c3ncccn3)C2c2ccc(Cl)cc2)cc1 (centres undefined) | -18% | -12% | 0% | -7% | -13% | -10%
Cc1cn2nc(-c3nc(C4CCCN(C(=O)c5sccc5C)C4)no3)cc2c(=O)[nH]1 (centres undefined) | · | · | 54% | · | · | ·
Cc1occc1-c1nc(-c2ccc(Cl)cc2)no1 | · | · | -4% | · | · | ·
COC(=O)COc1ccc(C2Nc3c(Cl)ccc(C(=O)O)c3C3C=CCC32)cc1 (centres undefined) | -2% | 11% | ? | 13µM* | -13% | 16%
COCC(=O)N1CCCc2nc(C)nc(-c3ccc(O)cc3)c2C1 | · | · | -3%[176 µM] | · | · | ·
CSc1ccc(/C=N/Nc2ccc(F)cc2)cc1 | · | · | 1.3µM* | · | · | ·
N#CC1=C2SCN(Cc3ccccc3)CN2C(=O)CC1c1cccs1 (centres undefined) | 6% | -4%[57.1 µM] | ? | ? | -23% | -2%
COc1cc(C2SC[C@H]3C(=O)N(c4ccccc4)C(=O)N23)cc(OC)c1OC (some centres undefined) | 7% | -2% | -3% | 79µM* | 1% | -2%
Cc1ccc(NC(=O)c2ccc(=O)[nH]n2)cc1S(=O)(=O)Nc1ccccc1Cl | -2% | 9% | 254% | 17% | · | -3%
C#CCOCCOCCOCCNc1nc(N2CCN(C(=O)Cn3cc(CC(C)O)nn3)CC2)nc(N2CCN(C(=O)[C@H](CCCCN)n3cc(CCC(=O)O)nn3)CC2)n1 (some centres undefined) | -10% | 8%[57.1 µM] | 16µM* | 3%[57.1 µM] | -12% | -5%
SMILES | IDH1 R132H inh | TrxR1 substrate | 12-LOX inh | TrxR1 inh | Apoferritin bind | GRP78 ERSR act
O=C1CC(Sc2nnnn2C2CCCCC2)C(=O)N1c1ccccc1 (centres undefined) | 7% | 13% | -6% | ? | -2% | -3%
CCOc1ccc(NC(=O)c2nc(S(=O)(=O)Cc3ccc(F)cc3)ncc2Cl)cc1 | · | 1% | · | 4.5µM* | · | -10%
CS(=O)(=O)Nc1ccc(C2(C(=O)NCc3cccc(F)c3)CCCCC2)cc1 | · | · | 25% | · | · | ·
CCCCCCCCCCCNC(=O)c1ccoc1C | 0% | -5% | ? | 20µM* | -1% | -6%
CC(C)(C)C(=O)Oc1ccc2c(=O)c(-c3ccc(Cl)cc3)coc2c1 | · | · | 28% | · | · | ·
Nc1nc2c(ncn2[C@@H]2O[C@H](C(=O)N[C@H](Cc3ccccc3)C(=O)NCc3ccc4c(c3)OCO4)[C@@H](O)[C@H]2O)c(=O)[nH]1 | · | · | -3% | · | · | ·
CC(=O)/C=N/Nc1ccccc1 | 12% | 3%[57.1 µM] | -4% | 11%[57.1 µM] | -19% | -6%
CC(C)(C)c1ccc(-n2nc(C#N)c(Cl)cc2=O)cc1 | -6% | 4%[57.1 µM] | -3% | 16µM* | ? | -15%
Cc1cc(Cl)ccc1OCc1n[nH]c(=S)n1C1CCCCC1 | -6% | -10% | ? | -20% | -11% | -11%
COC(=O)C1=C(O)/C(=C\c2cc(C)n(-c3ccc(F)cc3)c2C)N=C1C | 6% | -9%[57.1 µM] | ? | 18µM* | -3% | -2%
O=C(Nc1ccc(F)cc1)c1nc(S(=O)(=O)Cc2ccccc2)ncc1Cl | 6% | 1% | 10% | 3.5µM* | ? | -17%
COc1cccc(NC(=O)/C=C/c2ccco2)c1 | 15% | -7% | -24% | -69% | -12% | 2%
CCCCCc1ccc(-c2ccc(-c3ccc(/C=C/C#N)cc3)nc2)cc1 | · | · | -17% | · | · | ·
CS(=O)(=O)N1CCCC(C(=O)NCCc2ccccn2)CCNC(=O)CC1 (centres undefined) | · | · | 1% | · | · | ·
Fc1ccc(-c2n[nH]c(=S)n2Cc2ccccc2)cc1 | -2% | 13%[57.1 µM] | · | -35%[57.1 µM] | -2% | -3%
COc1ccc(S(=O)(=O)N2CCN(C(=O)/C=C/c3ccco3)CC2)cc1 | -1% | -2% | ? | 13µM* | · | -2%
O=C1c2ccccc2C(=O)N1N(c1ccccc1)c1ccccc1 | 3% | -2% | -8% | 9% | · | -4%
C1=C(c2ccccc2)CCN(c2nc3ccccc3n3cnnc23)C1 | 6% | 14% | ? | 4µM* | -18% | 8%
Cn1nnc(NC(=S)NC(=O)c2cc3ccccc3o2)n1 | 7% | -4% | 2.5µM* | ? | 0% | -3%
Cc1ccc(-c2cc(C(=O)Nc3cccc(C#N)c3)c3ccccc3n2)o1 | · | · | 7.1µM* | · | · | ·
